PubChem BioAssay
Activity calls are given as the source filed them.

Tests used:
[1] = binders of probe aFSTL3 on microarray, primary screen, stem cell growth factor project, biochemical, small-molecule microarray, fluorescence 635/667 (AID 1064); conditions: higher = more signal;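 also: measures binding of the biotinylated anti-FSTL3 antibody to printed compounds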
[2] = binders from COS7 lysate, DM2A8 probe, primary screen, torsin A project, cell lysate, small-molecule microarray, fluorescence 635/667 (AID 1065); conditions: higher = more signal, COS7 lysate expressing mutant human TOR1A
[3] = binders of probe aFGF2 on microarray, primary screen, stem cell growth factor project, biochemical, small-molecule microarray, fluorescence 635/667 (AID 1067); conditions: higher = more signal;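 also: measures binding of biotinylated aFGF2 protein to printed compounds on slides; z-score merges feature fluorescence and signal-to-noise across triplicate slides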
[4] = binders of probe aFGF10 on microarray, primary screen, stem cell growth factor project, biochemical, small-molecule microarray, fluorescence 635/667 (AID 1071); conditions: higher = more signal;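 also: score merges 667 nm spot intensity and signal to noise from triplicate slides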
[5] = biological target: Neurogenic locus notch homolog protein 2 (Homo sapiens) (UniProt Q04721); assay: Notch2 binders on small-molecule microarrays, primary screen, biochemical, small-molecule microarray, 635 nm fluorescence, stem cell growth factors (AID 1073); conditions: Notch2 binding, higher = more signal
[6] = biological target: Pro-neuregulin-1, membrane-bound isoform (Homo sapiens) (UniProt Q02297); assay: NRG1 binders on small-molecule microarrays, primary screen, psychiatric disease protein project, biochemical, small-molecule microarray, fluorescence 635/667 (AID 1075); conditions: NRG1 binding, 635 nm fluorescence, higher = more signal;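 also: score combines 667 nm spot fluorescence with signal to noise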
Sequence of Pro-neuregulin-1, membrane-bound isoform (Homo sapiens) (Q02297 whole entry, looked up, the tested form may be a part, canonical isoform): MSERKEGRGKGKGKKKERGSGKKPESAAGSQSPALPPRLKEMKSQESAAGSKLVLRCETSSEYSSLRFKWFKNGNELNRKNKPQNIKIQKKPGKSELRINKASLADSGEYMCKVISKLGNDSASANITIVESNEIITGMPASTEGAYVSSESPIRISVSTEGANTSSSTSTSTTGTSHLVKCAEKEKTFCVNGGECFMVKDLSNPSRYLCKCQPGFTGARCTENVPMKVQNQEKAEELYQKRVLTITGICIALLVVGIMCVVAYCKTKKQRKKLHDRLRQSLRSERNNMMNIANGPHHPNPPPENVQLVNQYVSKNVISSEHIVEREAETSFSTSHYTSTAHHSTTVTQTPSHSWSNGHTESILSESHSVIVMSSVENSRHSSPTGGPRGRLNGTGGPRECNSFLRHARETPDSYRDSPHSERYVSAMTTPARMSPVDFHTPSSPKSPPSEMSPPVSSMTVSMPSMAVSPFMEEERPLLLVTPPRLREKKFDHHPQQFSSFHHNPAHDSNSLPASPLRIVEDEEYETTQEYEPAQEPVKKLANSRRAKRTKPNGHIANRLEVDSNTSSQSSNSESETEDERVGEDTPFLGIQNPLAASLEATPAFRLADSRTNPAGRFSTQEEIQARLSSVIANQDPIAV

[7] = tested on: Neuregulin-1 EGF-like domain; assay: binders of neuregulin-1 EGF-like domain, primary screen, biochemical, small-molecule microarray, 635 nm fluorescence (AID 1081); conditions: small-molecule microarray binding, higher = more signal;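 also: binding of the protein to compounds printed on small-molecule microarray slides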
[8] = FRG1 promoter luciferase signal modulators, primary screen, FRG1 inhibition for FSHD, cell-based, C2C12 myotubes, firefly/Renilla luciferase, luminescence (AID 1084); conditions: higher = more signal, called active from +8 up or from −8 down
[9] = binders of probe aFST on microarray, primary screen, stem cell growth factor project, biochemical, small-molecule microarray, fluorescence 635/667 (AID 1086); conditions: higher = more signal;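 also: score merges 667 nm fluorescence with signal-to-noise of each printed compound spot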
[10] = binders of probe aHhip on microarray, primary screen, stem cell growth factor project, biochemical, small-molecule microarray, fluorescence 635/667 (AID 1087); conditions: higher = more signal;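 also: score merges spot fluorescence at 667nm with spot signal to noise ratio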
[11] = tested on: PRMT1 (protein arginine N-methyltransferase 1); assay: PRMT1 binders on small-molecule microarrays, primary screen, biochemical, small-molecule microarray, 635 nm fluorescence (AID 1088); conditions: small-molecule microarray binding, higher = more signal;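 also: binding of Prmt1 protein to compounds spotted on small-molecule microarray slides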
[12] = yeast growth modulation, basal conditions, primary screen, YJM789 clinical isolate, OD600, 24 h (AID 1089);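 also: growth of clinical yeast isolate S. cerevisiae YJM 789 seeded 1000 cells per well; test concentration not given here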; conditions: S. cerevisiae YJM789 growth, higher = more signal, called active from +8 up or from −8 down
[13] = fission yeast growth modulation, primary screen, strain 972, OD600, 24 h, no modulator (AID 1090);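 also: basal condition with compound alone and no growth modifier present; test concentration not given here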; conditions: S. pombe 972 growth, higher = more signal, called active from +8 up or from −8 down
[14] = S. cerevisiae growth modulation with rapamycin, primary screen, strain BY4716, OD600, 96 h (AID 1091); conditions: higher = more signal, called active from +8 up or from −8 down; also: test concentration not given here
[15] = biological target: Torsin-1A-interacting protein 2 (Homo sapiens) (UniProt Q8NFQ8); assay: LULL1 binders on small-molecule microarray, primary screen, cell lysate, human LULL1 lysate, 635/667 nm fluorescence (AID 1092); conditions: hLULL1 lysate binding, 635 nm fluorescence, higher = more signal;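 also: probe is lysate of COS7 cells overexpressing human LULL1; score merges per-feature 667 nm fluorescence with signal-to-noise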
Sequence of Torsin-1A-interacting protein 2 (Homo sapiens) (Q8NFQ8 whole entry, looked up): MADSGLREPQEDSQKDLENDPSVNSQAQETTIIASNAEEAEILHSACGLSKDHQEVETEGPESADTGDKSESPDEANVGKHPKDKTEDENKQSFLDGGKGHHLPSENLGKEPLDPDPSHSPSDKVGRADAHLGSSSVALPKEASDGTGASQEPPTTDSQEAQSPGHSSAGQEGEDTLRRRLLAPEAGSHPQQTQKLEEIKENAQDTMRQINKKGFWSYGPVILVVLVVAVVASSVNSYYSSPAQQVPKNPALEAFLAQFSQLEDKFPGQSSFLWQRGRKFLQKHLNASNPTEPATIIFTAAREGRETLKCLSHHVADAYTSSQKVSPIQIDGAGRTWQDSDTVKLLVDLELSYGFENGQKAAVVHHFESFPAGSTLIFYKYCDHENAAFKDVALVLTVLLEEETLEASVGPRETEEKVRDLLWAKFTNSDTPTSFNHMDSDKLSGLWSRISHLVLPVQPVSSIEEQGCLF

[16] = E. coli growth modulation, two-sided OD650, primary screen, E. coli filamentation project, strain DRC41, 24 h (AID 1093); conditions: OD650, 24 h, higher = more signal, called active from +8 up or from −8 down;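 also: MC1000 strain lacking acrAB efflux and sulA so SOS filamentation is blocked; test concentration not given here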
[17] = small-molecule microarray binders of probe aLefty2, primary screen, biochemical, biotinylated probe, 635/667 nm fluorescence (AID 1094); conditions: higher = more signal;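 also: score merges spot fluorescence near 667 nm with spot signal-to-noise ratio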
[18] = tested on: Noggin (protein binding on small-molecule microarray); assay: Noggin binders on small-molecule microarray, primary screen, biochemical, 635/667 nm fluorescence (AID 1095); conditions: 635 nm fluorescence, higher = more signal;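 also: score merges 667 nm feature fluorescence with signal to noise over triplicate slides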
[19] = biological target: Neurogenic locus notch homolog protein 3 (Homo sapiens) (UniProt Q9UM47); assay: NOTCH3 binders on small-molecule microarray, primary screen, biochemical, 635/667 nm fluorescence (AID 1096); conditions: NOTCH3 binding, 635 nm fluorescence, higher = more signal
Sequence of Neurogenic locus notch homolog protein 3 (Homo sapiens) (Q9UM47 whole entry, looked up): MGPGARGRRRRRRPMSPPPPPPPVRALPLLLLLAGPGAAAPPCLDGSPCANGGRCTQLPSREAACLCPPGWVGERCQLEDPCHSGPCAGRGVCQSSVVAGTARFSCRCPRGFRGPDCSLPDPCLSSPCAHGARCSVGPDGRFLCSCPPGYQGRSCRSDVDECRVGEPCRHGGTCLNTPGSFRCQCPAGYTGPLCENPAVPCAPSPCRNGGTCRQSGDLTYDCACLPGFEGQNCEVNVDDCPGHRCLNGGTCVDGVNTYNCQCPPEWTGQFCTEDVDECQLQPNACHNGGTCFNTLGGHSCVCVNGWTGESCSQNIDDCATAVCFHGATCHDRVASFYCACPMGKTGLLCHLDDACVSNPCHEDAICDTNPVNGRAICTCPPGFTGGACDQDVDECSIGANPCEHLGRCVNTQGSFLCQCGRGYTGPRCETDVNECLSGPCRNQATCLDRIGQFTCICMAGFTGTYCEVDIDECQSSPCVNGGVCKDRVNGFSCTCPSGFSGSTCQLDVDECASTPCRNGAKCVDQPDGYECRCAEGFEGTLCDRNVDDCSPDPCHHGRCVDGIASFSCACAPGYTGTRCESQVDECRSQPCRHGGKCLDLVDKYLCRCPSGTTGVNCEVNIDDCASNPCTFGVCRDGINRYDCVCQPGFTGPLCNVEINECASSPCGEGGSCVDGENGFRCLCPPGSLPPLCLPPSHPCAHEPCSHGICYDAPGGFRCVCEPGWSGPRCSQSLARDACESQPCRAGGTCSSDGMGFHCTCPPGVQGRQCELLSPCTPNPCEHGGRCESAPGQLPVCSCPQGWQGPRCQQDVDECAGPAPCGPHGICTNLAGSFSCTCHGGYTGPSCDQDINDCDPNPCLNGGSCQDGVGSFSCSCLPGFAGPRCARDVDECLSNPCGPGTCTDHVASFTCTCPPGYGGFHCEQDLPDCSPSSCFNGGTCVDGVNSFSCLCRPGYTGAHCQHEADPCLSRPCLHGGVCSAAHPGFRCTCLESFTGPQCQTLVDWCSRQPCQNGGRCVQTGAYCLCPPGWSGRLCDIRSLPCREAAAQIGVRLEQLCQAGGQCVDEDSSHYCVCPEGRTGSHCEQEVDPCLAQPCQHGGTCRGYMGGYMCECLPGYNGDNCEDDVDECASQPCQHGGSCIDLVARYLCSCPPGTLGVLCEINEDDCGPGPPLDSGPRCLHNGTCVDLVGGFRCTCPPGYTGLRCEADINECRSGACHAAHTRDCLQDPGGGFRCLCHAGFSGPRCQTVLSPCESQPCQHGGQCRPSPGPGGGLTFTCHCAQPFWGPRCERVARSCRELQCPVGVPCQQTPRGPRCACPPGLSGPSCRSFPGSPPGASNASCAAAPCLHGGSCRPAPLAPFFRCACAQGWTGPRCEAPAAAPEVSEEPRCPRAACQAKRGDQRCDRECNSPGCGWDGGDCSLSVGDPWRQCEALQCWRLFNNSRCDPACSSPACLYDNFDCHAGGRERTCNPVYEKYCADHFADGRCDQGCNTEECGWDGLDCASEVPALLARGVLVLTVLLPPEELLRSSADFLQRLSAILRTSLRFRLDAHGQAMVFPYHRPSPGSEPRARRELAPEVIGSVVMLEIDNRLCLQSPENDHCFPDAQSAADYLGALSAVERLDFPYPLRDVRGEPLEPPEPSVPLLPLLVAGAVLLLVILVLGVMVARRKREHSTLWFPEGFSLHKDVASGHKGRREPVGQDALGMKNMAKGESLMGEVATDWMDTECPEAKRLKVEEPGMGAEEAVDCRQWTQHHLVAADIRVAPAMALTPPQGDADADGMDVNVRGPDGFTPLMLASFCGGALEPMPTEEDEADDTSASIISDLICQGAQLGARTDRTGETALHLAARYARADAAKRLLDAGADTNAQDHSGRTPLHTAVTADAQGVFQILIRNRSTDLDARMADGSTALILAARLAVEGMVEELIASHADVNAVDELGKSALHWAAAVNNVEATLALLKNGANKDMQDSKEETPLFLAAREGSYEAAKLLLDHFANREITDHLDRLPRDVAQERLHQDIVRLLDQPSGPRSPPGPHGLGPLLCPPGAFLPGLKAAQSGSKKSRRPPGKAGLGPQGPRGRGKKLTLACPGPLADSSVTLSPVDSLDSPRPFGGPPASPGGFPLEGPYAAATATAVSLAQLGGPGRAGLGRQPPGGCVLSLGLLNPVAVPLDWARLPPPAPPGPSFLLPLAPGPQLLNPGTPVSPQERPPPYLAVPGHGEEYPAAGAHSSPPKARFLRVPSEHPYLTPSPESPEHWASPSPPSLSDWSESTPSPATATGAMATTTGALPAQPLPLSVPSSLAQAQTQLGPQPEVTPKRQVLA

[20] = small-molecule microarray binders of probe aEGFR, primary screen, biochemical, biotinylated probe, 635/667 nm fluorescence (AID 1097); conditions: higher = more signal;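 also: probe is a biotinylated anti-EGFR antibody binding compounds printed on slides; score combines fluorescence near 667 nm and signal to noise of each spot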

O=C1C[C@@H](O)[C@@H](O)[C@@H]2[C@@H]3C(=O)N(c4ccc(F)cc4F)C(=O)[C@@H]3CC[C@H]12
composite z-score [1]: -0.517
composite z-score [2]: 0.248
composite z-score [3]: -0.1
composite z-score [4]: 0.648
composite z-score [5]: 0.601
composite z-score [6]: 0.0794
composite z-score [7]: 0.354
z-score [8]: -0.536 (inactive)
composite z-score [9]: 0.201
composite z-score [10]: 0.0373
composite z-score [11]: 0.599
z-score [12]: -0.175 (inactive)
z-score [13]: -0.177 (inactive)
z-score [14]: -0.147 (inactive)
composite z-score [15]: 0.734
z-score [16]: 0.124 (inactive)
composite z-score [17]: -0.0782
composite z-score [18]: 0.43
composite z-score [19]: 0.6
composite z-score [20]: -0.0695

CC(CCC(=O)OC[C@H]1O[C@H](C#Cc2ccccc2)C=C[C@@H]1Oc1ccc(C)cc1)=NOC(C)CN1CCCCc2nc(C)c(C)cc21 (stereo not given in full)
composite z-score [1]: -0.172
composite z-score [2]: -0.116
composite z-score [3]: -0.211
composite z-score [4]: -0.12
composite z-score [5]: -0.565
composite z-score [6]: 0.904
composite z-score [7]: -0.491
z-score [8]: 0.49 (inactive)
composite z-score [9]: -0.697
composite z-score [10]: -0.143
composite z-score [11]: 0.479
z-score [12]: -0.167 (inactive)
z-score [13]: -0.324 (inactive)
z-score [14]: -0.773 (inactive)
composite z-score [15]: 0.238
z-score [16]: 0.136 (inactive)
composite z-score [17]: -0.0454
composite z-score [18]: -0.0193
composite z-score [19]: -0.171
composite z-score [20]: -0.18

COC(=O)[C@H](C)NC(=O)CC=C[C@@H](C)[C@@H]1C=C[C@H](O)[C@@H](CO)O1
composite z-score [1]: -0.636
composite z-score [2]: 0.677
composite z-score [3]: -0.134
composite z-score [4]: 0.538
composite z-score [5]: 0.0931
composite z-score [6]: -0.419
composite z-score [7]: 0.655
z-score [8]: 0.439 (inactive)
composite z-score [9]: 0.258
composite z-score [10]: -0.0645
composite z-score [11]: 0.854
z-score [12]: 0.351 (inactive)
z-score [13]: 0.245 (inactive)
z-score [14]: 0.358 (inactive)
composite z-score [15]: 0.248
z-score [16]: 1.02 (inactive)
composite z-score [17]: -0.0381
composite z-score [18]: 1.34
composite z-score [19]: 0.873
composite z-score [20]: 0.241

CON=C(C)CCN1CCCCc2nc(C)c(C)cc21
composite z-score [1]: 0.367
composite z-score [2]: 1.01
composite z-score [3]: 0.0121
composite z-score [4]: 0.241
composite z-score [5]: 0.133
composite z-score [6]: 0.525
composite z-score [7]: 0.93
z-score [8]: 0.997 (inactive)
composite z-score [9]: 0.437
composite z-score [10]: -0.0296
composite z-score [11]: 0.46
z-score [12]: -0.114 (inactive)
z-score [13]: -0.0037 (inactive)
z-score [14]: -0.508 (inactive)
composite z-score [15]: 0.799
z-score [16]: 0.165 (inactive)
composite z-score [17]: 0.0945
composite z-score [18]: 0.572
composite z-score [19]: 0.397
composite z-score [20]: 0.0978

O=C1[C@H]2[C@H]3[C@H](O)[C@H](O)CC(=NO[C@@H]4O[C@H](CO)[C@@H](O)[C@H](O)[C@H]4O)[C@@H]3CC[C@H]2C(=O)N1c1cccc(Oc2ccccc2)c1
composite z-score [1]: -0.309
composite z-score [2]: 0.21
composite z-score [3]: -0.125
composite z-score [4]: 0.649
composite z-score [5]: 0.628
composite z-score [6]: 0.495
composite z-score [7]: 1.02
z-score [8]: 0.423 (inactive)
composite z-score [9]: 0.365
composite z-score [10]: 0.0373
composite z-score [11]: -0.175
z-score [12]: -0.603 (inactive)
z-score [13]: 0.275 (inactive)
z-score [14]: 0.0506 (inactive)
composite z-score [15]: 0.879
z-score [16]: 0.364 (inactive)
composite z-score [17]: -0.028
composite z-score [18]: 0.672
composite z-score [19]: 0.449
composite z-score [20]: 0.0102

O=C1C=C[C@@H](O)[C@@H]2[C@@H]3C(=O)N(C4CCCCC4)C(=O)[C@@H]3CC[C@@H]12
composite z-score [1]: 0.585
composite z-score [2]: 0.0002
composite z-score [3]: -0.189
composite z-score [4]: 0.442
composite z-score [5]: 0.545
composite z-score [6]: 0.305
composite z-score [7]: 0.968
z-score [8]: -0.325 (inactive)
composite z-score [9]: 0.265
composite z-score [10]: 0.0373
composite z-score [11]: 0.299
z-score [12]: 0.126 (inactive)
z-score [13]: -1.32 (inactive)
z-score [14]: -1.27 (inactive)
composite z-score [15]: 0.548
z-score [16]: -0.115 (inactive)
composite z-score [17]: -0.0678
composite z-score [18]: 0.277
composite z-score [19]: 0.818
composite z-score [20]: 0.0587

C[C@@H]1CC[C@H]2C(=O)O[C@@H](CN=[N+]=[N-])CN2[C@H]1c1ccc(Br)cc1
composite z-score [1]: -0.264
composite z-score [2]: -0.021
composite z-score [3]: -0.085
composite z-score [4]: 0.361
composite z-score [5]: 0.271
composite z-score [6]: 0.486
composite z-score [7]: 0.786
z-score [8]: -1.46 (inactive)
composite z-score [9]: 0.0048
composite z-score [10]: -0.199
composite z-score [11]: 1.34
z-score [12]: 1.85 (inactive)
z-score [13]: -10.5 (active)
z-score [14]: 32.7 (active)
composite z-score [15]: 1.69
z-score [16]: 0.176 (inactive)
composite z-score [17]: -0.15
composite z-score [18]: 0.553
composite z-score [19]: 0.679
composite z-score [20]: -0.104

CCOC(=O)[C@H](Cc1ccccc1)NC(=O)CCC1CC(OC(=O)NCc2cccc3ccccc23)CC2(CCCC(COC(=O)NCC3CCCCC3)O2)O1 (stereo not given in full)
composite z-score [1]: -0.421
composite z-score [2]: 0.979
composite z-score [3]: -0.154
composite z-score [4]: 0.183
composite z-score [5]: 0.595
composite z-score [6]: 0.619
composite z-score [7]: 0.994
z-score [8]: 0.0184 (inactive)
composite z-score [9]: 0.253
composite z-score [10]: 0.102
composite z-score [11]: 1.41
z-score [12]: -0.617 (inactive)
z-score [13]: -0.174 (inactive)
z-score [14]: -0.445 (inactive)
composite z-score [15]: 1.4
z-score [16]: -0.448 (inactive)
composite z-score [17]: -0.117
composite z-score [18]: 0.926
composite z-score [19]: 1.14
composite z-score [20]: -0.0381
